This note sets out measurements from PubChem BioAssay (NCI).

The panel holds about 83,000 compounds, 20% with a hit somewhere; the sample as a whole holds those more often.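 Step 1: grow cells in 96-well plates. Step 2: add test compound at a single concentration. Step 3: incubate 48 h. Step 4: record percent growth.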 Unmarked numbers belong to inactive results. Activity calls are given as the source filed them. Rule for the calls: active = growth percent below 10; inactive = the rest.

Test systems include NCI-H23 lung; NCI-H226 lung; NCI-H322M lung; HOP-62 NSCLC; NCI-H460 lung; HOP-92 NSCLC; NCI-H522 lung; A549/ATCC NSCLC; 786-0 renal; COLO 205 colon; DU-145 prostate; K-562 leukemia; MALME-3M melanoma; MDA-MB-231 breast; RXF 393 renal; SF-268 CNS; SF-295 CNS; SF-539 CNS; UACC-257 melanoma; M14 melanoma.
Holding throughout (assay): NCI-60 one-dose screen, 48 h (100 = growth as untreated, 0 = no growth, -100 = all killed)
Holding throughout (conditions): 10 µM unless noted

Consider `CCOC(=O)C1=C(C)NC(C)=C(C(=O)OCC)C1c1cc(Br)c(O)c(OC)c1`, for which the growth with NCI-H23 lung is 34.3%; in the experiment on NCI-H226 lung, 32.7%; in the experiment with NCI-H322M lung, 55.3%; with HOP-62 NSCLC, 31.8%; in the experiment with NCI-H460 lung it was 18.7%; in the experiment with HOP-92 NSCLC, 16.3%. For the same compound, the growth in the experiment on NCI-H522 lung is -37.5% (active); in the experiment with A549/ATCC NSCLC it was 33.2%; with 786-0 renal, 29.1%; in the experiment on COLO 205 colon, 104%; in the experiment with DU-145 prostate, 20.8%; in the experiment with K-562 leukemia, 25.5%. Besides, the growth was 33.3% in the experiment with MALME-3M melanoma; 53.7% with MDA-MB-231 breast; -26.6% (active) with RXF 393 renal; 54.9% with SF-268 CNS; 16.2% in the experiment on SF-295 CNS; 22.8% with SF-539 CNS. Also, the figures for the growth in the experiment on UACC-257 melanoma and in the experiment with M14 melanoma were 59.1% and 3.03% (active), respectively.
Take `CC(=O)O[C@]1(C(C)=O)CC[C@H]2[C@@H]3C=C(Cl)C4=CC(=O)CC[C@]4(C)[C@H]3CC[C@@]21C`: the growth in the experiment on NCI-H23 lung was 114%; in the experiment with NCI-H226 lung, 94.4%; with NCI-H322M lung, 106%; with HOP-62 NSCLC, 106%; in the experiment with NCI-H460 lung it was 105%; with HOP-92 NSCLC, 96.7%. The growth is 72.2% in the experiment with NCI-H522 lung; 91.5% in the experiment on A549/ATCC NSCLC; 99.4% in the experiment on 786-0 renal; 133% in the experiment on COLO 205 colon; 122% in the experiment on DU-145 prostate; 96.7% in the experiment with K-562 leukemia. Further, the growth in the experiment on MALME-3M melanoma was 125%; with MDA-MB-231 breast, 88.1%; with RXF 393 renal it was 109%; with SF-268 CNS, 111%; in the experiment with SF-295 CNS, 113%; with SF-539 CNS it was 102%. Also, the growth in the experiment with UACC-257 melanoma is 97.2%; in the experiment on M14 melanoma, 103%.
Regarding `CCOC(=O)N1CCN(CCCCl)CC1`, the growth with NCI-H23 lung was 103%; in the experiment on NCI-H226 lung it was 102%; in the experiment on NCI-H322M lung, 101%; in the experiment on HOP-62 NSCLC it was 109%; in the experiment on NCI-H460 lung, 105%; with HOP-92 NSCLC, 95%. The growth is 95.4% in the experiment with NCI-H522 lung; 94.8% with A549/ATCC NSCLC; 98.4% with 786-0 renal; 113% with COLO 205 colon; 115% in the experiment on DU-145 prostate; 96.2% in the experiment on K-562 leukemia. Besides, the growth was 102% with MALME-3M melanoma; 100% in the experiment on MDA-MB-231 breast; 118% with RXF 393 renal; 104% with SF-268 CNS; 98.8% with SF-295 CNS; 97.7% in the experiment on SF-539 CNS. In addition, the growth in the experiment on UACC-257 melanoma is 96.6%; with M14 melanoma, 101%.
In the case of `COc1ccc2c(Nc3ccc(NS(C)(=O)=O)cc3)c3ccccc3nc2c1`, the growth with NCI-H23 lung is -18.6% (active); in the experiment on NCI-H226 lung, -27.1% (active); in the experiment on NCI-H322M lung, 9.34% (active); with HOP-62 NSCLC, -0.998% (active); in the experiment on NCI-H460 lung it was -21.8% (active); in the experiment on HOP-92 NSCLC, -16.6% (active). Moreover, the growth with NCI-H522 lung is -58.6% (active); with A549/ATCC NSCLC, -71.2% (active); with 786-0 renal it was 18.4%; with COLO 205 colon, -74.1% (active); with DU-145 prostate it was 8.86% (active); in the experiment with K-562 leukemia, 6.83% (active). Besides, the growth with MALME-3M melanoma was -50.7% (active); in the experiment on MDA-MB-231 breast, 3.5% (active); in the experiment with RXF 393 renal, -73.9% (active); in the experiment on SF-268 CNS, -2.84% (active); with SF-295 CNS, -27.9% (active); in the experiment with SF-539 CNS, -0.512% (active). The growth in the experiment with UACC-257 melanoma was -78% (active); in the experiment with M14 melanoma, -53.6% (active).
Take `CN(C)C(=O)c1cc2cnc(Nc3ccc(-c4csc5c(=O)cc(N6CCOCC6)oc45)cc3)nc2n1C1CCCC1`: the growth was -10.2% (active) in the experiment on NCI-H23 lung; 2.17% (active) in the experiment with NCI-H226 lung; -29% (active) in the experiment with NCI-H322M lung; -30.4% (active) with HOP-62 NSCLC; -26.4% (active) with NCI-H460 lung; -3.68% (active) in the experiment on HOP-92 NSCLC. Also, the growth is -65.1% (active) in the experiment with NCI-H522 lung; -36.8% (active) in the experiment on A549/ATCC NSCLC; -1.22% (active) with 786-0 renal; -84.3% (active) in the experiment with COLO 205 colon; -97.1% (active) with DU-145 prostate; 2.96% (active) in the experiment on K-562 leukemia. Besides, the growth is -67.9% (active) in the experiment with MALME-3M melanoma; -7.21% (active) with MDA-MB-231 breast; -85.8% (active) in the experiment on RXF 393 renal; -2.94% (active) in the experiment on SF-268 CNS; -36.9% (active) with SF-295 CNS; -70.2% (active) with SF-539 CNS. Also, the figures for the growth in the experiment with UACC-257 melanoma and in the experiment on M14 melanoma were -81.5% (active) and -73.4% (active), respectively.
Regarding `CC1(C)NCCC[C@]2(C)[C@H]3CC=C4[C@@H]5C[C@@](C)(CO)CC[C@]5(C)CC[C@@]4(C)[C@]3(C)CC[C@@H]12`, the growth in the experiment with NCI-H23 lung was 81.3%; with NCI-H226 lung, 83.9%; in the experiment on NCI-H322M lung, 81.7%; in the experiment on HOP-62 NSCLC, 88.8%; in the experiment with NCI-H460 lung, 4.29% (active); with HOP-92 NSCLC, 38.3%. In addition, the growth in the experiment on NCI-H522 lung is 73.8%; in the experiment on A549/ATCC NSCLC it was 51%; in the experiment with 786-0 renal, 55.5%; in the experiment on COLO 205 colon it was -4.98% (active); in the experiment with DU-145 prostate it was 75.6%; in the experiment on K-562 leukemia, 9.28% (active). Also, the growth in the experiment on MALME-3M melanoma is 57%; in the experiment on MDA-MB-231 breast it was 58%; in the experiment with RXF 393 renal, 57.8%; with SF-268 CNS, 67.1%; with SF-295 CNS, 64.1%; in the experiment with SF-539 CNS it was 64.6%. The results for the growth in the experiment on UACC-257 melanoma and in the experiment with M14 melanoma were 55.1% and 33.6%, respectively.
Turning to `Cc1ccc(O)c(C(=O)O)c1`, the growth with NCI-H23 lung is 100%; with NCI-H226 lung, 105%; in the experiment on NCI-H322M lung, 115%; in the experiment on HOP-62 NSCLC it was 99.8%; in the experiment with NCI-H460 lung, 103%; with HOP-92 NSCLC, 101%. The growth in the experiment with NCI-H522 lung was 99%; in the experiment with A549/ATCC NSCLC it was 103%; with 786-0 renal, 104%; in the experiment with COLO 205 colon, 120%; with DU-145 prostate it was 114%; in the experiment on K-562 leukemia it was 98.2%. For the same compound, the growth is 128% in the experiment on MALME-3M melanoma; 114% in the experiment on MDA-MB-231 breast; 121% in the experiment on RXF 393 renal; 104% with SF-268 CNS; 114% in the experiment on SF-295 CNS; 116% in the experiment on SF-539 CNS. In addition, the growth in the experiment with UACC-257 melanoma was 108%; with M14 melanoma, 116%.
